# Cav3 T inh: blocks human Cav3.2 T-type calcium channel. O95180. Cav3.2-expressing cells, Fluo-4 calcium fluorescence FDSS; stronger effect = lower value. B-score at 10 µM. 100,000 tested, 4% active. AID 449739;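 active = single-dose well whose peak fluorescence ratio is a statistical outlier from its plate by either plate-standardised score or position-corrected B-score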
# CYP2C19 inh: human CYP2C19 inhibition | P33261 | CYP2C19 Supersomes, luciferin-H EGE luminescence, 30 min | inhibition, % at 5 µM | 96,000 tested, 21% active | AID 778;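 active = CYP2C19 inhibition above a set limit at 5 µM in the primary screen, cut at about 50% in these data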;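 also: plate controls were negative control wells for no effect and 2.5 mM tranylcypromine positive control for full effect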
# Target sequence (P33261 whole entry, looked up): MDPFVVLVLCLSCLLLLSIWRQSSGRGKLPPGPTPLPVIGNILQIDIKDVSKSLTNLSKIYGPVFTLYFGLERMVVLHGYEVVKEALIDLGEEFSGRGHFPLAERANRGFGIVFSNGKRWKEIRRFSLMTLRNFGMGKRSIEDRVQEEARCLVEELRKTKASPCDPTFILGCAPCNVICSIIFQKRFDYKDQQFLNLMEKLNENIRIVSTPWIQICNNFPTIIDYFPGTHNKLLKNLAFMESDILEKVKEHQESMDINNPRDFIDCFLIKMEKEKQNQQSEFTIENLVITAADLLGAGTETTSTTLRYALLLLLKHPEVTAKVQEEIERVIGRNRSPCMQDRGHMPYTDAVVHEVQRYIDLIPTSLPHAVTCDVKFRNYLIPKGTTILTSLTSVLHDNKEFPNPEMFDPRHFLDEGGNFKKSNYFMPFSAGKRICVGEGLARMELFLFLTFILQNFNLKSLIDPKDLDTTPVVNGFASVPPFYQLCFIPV
# CYP2C9 act: CYP2C9 (human) activation; activation factor at 5 µM; recombinant CYP2C9, luciferin-H conversion, luminescence; stronger effect = higher value; factor 1 = untreated enzyme, 0 = blocked; AID 1024; 96,000 tested, 1.4% active; P11712;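 active = activation factor of 2 or more for CYP2C9 at a 5 µM dose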;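 also: 0 = sulfaphenazole-blocked wells and 1 = vehicle-only wells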
# CYP2C9 inh: inhibitors of human CYP2C9; P11712; AID 777; 96,000 tested, 20% active; inhibition, % at 5 µM; CYP2C9 Supersomes, luciferin-H conversion, luminescence;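 active = blocking of liver enzyme CYP2C9 beyond about 50% at 5 µM, limit read from the data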
# CYP2C19 act: increases human CYP2C19 enzyme activity. recombinant CYP2C19, luciferin-H EGE luminescence; stronger effect = higher value; 0 = fully inhibited enzyme, 1 = untreated enzyme. 96,000 tested, under 10 active. activation factor at 5 µM. AID 1025;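 active = activation factor of at least 2 at 5 µM in the primary screen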;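 also: 0 = wells with 2.5 mM tranylcypromine and 1 = vehicle-only wells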
# An asterisk follows results filed as active; · = not tested or not shown. Sampled rows, rich in hits. Any-hit rate of the full collection: about 27%.
SMILES,Cav3 T inh,CYP2C19 inh,CYP2C9 act,CYP2C9 inh,CYP2C19 act
CCOc1cc(Br)ccc1S(=O)(=O)N1CC(C)OC(C)C1 (configuration not stated),-1.3,11,0.9,12,0.9
CCS(=O)(=O)Nc1ccc(-c2ccc(NS(=O)(=O)CC)c(OC)c2)cc1OC,0.0095,·,·,·,·
COc1ccc(S(=O)(=O)N2CC(C(=O)O)Oc3ccc(CC(=O)O)cc32)cc1 (configuration not stated),0.18,10,1,2,0.9
COC(=O)c1sc(NC(=O)c2cc3c(s2)CCCC3)nc1C,-0.24,11,1,0,0.9
COc1ccc(-c2ccc(C#N)c(OC(=O)c3c(Cl)cccc3Cl)n2)cc1,-1.8,-10,0.8,23,1.1
COC(=O)c1cc2ccsc2n1CC(=O)N(C)C1CCCCC1,·,33,0.9,12,0.7
Cn1c(SCc2ccccn2)nnc1-c1ccncc1,1.5,94*,0.6,36,0.1
O=C1c2ccccc2C(=O)N1OCc1cccc(Cl)c1,0.83,76*,1.1,-5,0.2
O=C(CSc1ncn(-c2ccccc2)n1)N1CCN(c2ccccc2)CC1,-0.23,64*,0.4,59*,0.4
CC1=NN(c2ccc(C)c(C)c2)C(=O)C1C(c1cccc(O)c1)C1C(=O)N(c2ccc(C)c(C)c2)N=C1C (configuration not stated),-3.3,24,0.4,61*,0.8
CCOC(=O)c1cnn(-c2ccccc2)c1-n1cccc1,-1.2,55*,0.7,27,0.4
C(=C\c1ccccc1)/CSc1nnc(-c2ccncc2)n1Cc1ccco1,-1.6,89*,0.6,36,0.1
O=C(N1CCOCC1)C(F)(F)C(=O)N1CCOCC1,0.28,-3,0.9,10,1
Cc1ccc(OCc2nc(-c3ccccn3)no2)cc1,-1.1,41,0.7,32,0.6
CC(C)OCCCNC(=O)c1cc2c(s1)CS(=O)(=O)C2,0.036,7,1.1,-11,0.9
CN(C)c1nc(OCCOC(=O)c2ccccc2)nc(N(C)C)n1,-1.2,99*,0.3,70*,0
Cc1nn(-c2ccccc2)c(C)c1C1C(C#N)=C(N)Oc2n[nH]c(C)c21 (configuration not stated),0.33,·,·,·,·
CCn1cc(/C=N\NC(=O)c2csc3ccccc23)c(C)n1,0.77,8,0.9,10,0.9
COC(=O)C1=C(C)N(CCc2ccc(OC)c(OC)c2)C(=O)/C1=C\N(C)C,-0.81,14,1,3,0.9
CC(C)NC(=O)CSCc1ccccc1Cl,0.8,66*,0.8,17,0.3
C=CCn1c(SCC(=O)N2CCOCC2)nc2scc(-c3ccco3)c2c1=O,3.5*,11,0.6,40,0.9
CCCN(Cc1cc2cccc(C)c2[nH]c1=O)C(=O)c1cccc(OC)c1,0.35,·,·,·,·
COc1ccc(-c2nc(-c3cccs3)c(-c3cccs3)[nH]2)cc1O,-2.7,88*,0,96*,0.1
O=C(Cn1cc2c(n1)CCCC2)Nc1cc(-c2cccc(Cl)c2)no1,-2.5,26,0.4,57*,0.7
CC(C)(C)NS(=O)(=O)c1ccc(CCC(=O)N2CCOCC2)cc1,0.46,29,0.8,24,0.7
SMILES,Cav3 T inh,CYP2C19 inh,CYP2C9 act,CYP2C9 inh,CYP2C19 act
COc1ccc2oc(C(F)(F)C(F)(F)F)cc(=O)c2c1,0.021,2,0.9,7,1
O=C(Nc1cccc(Cl)c1)O/N=C\c1ccncc1,0.32,89*,0.1,90*,0.1
COc1cccc(-c2csc(N3CCN(C(=O)Nc4ccc(F)cc4)CC3)n2)c1,-6.5*,·,·,·,·
O=C(COc1ccc(S(=O)(=O)NCc2ccccc2)cc1)NCC1CCCO1 (configuration not stated),0.39,-2,0.9,5,1
c1ccc(Oc2nc(N3CCOCC3)nc(N3CCOCC3)n2)cc1,-0.36,16,0.8,25,0.8
Cc1ccc2oc(=O)c3cc(C(=O)NCc4ccco4)sc3c2c1,0.033,44,2.1*,-106,0.6
COc1ccc(-c2nnn(Cc3nn[nH]n3)n2)cc1OC,1,20,0.4,58*,0.8
O=[N+]([O-])c1ccc(Sc2cccc3cccnc23)c([N+](=O)[O-])c1,0.58,8,0.8,23,0.9
O=C(CSc1nnc(COc2ccccc2)n1-c1ccccc1)c1cccs1,-6.9*,98*,0,97*,0
O=C(Nc1ccc(F)cc1F)NC1CC(=O)N(Cc2ccccc2)C1 (configuration not stated),0.079,·,·,·,·
Cc1ccccc1-c1nc2cc(N)ccc2o1,1.3,33,0.7,27,0.7
